Assay [1] in a line: optical density shifts of acrAB sulA E. coli – strain DRC41, OD650, 48 h, E. coli filamentation inducer project, primary screen (AID 1152).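 Also: E. coli MC1000 strain DRC41 lacking acrAB efflux pump and sulA.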 The following applies: higher = more signal, called active from +8 up or from −8 down.
Assay [2] in a line: probe aLefty1 binding on compound microarray – biochemical, small-molecule microarray, 635/667 nm fluorescence, primary screen (AID 1153).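 Also: score merges spot fluorescence with signal-to-noise ratio from the scanned slide images.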 Particulars: higher = more signal.
Assay [3] is described as follows: plasmodial surface anion channel blockers, osmotic lysis – cell-based, P. falciparum Indochina, OD700, 1 h, primary screen (AID 1154). The following applies: P. falciparum Indochina infected RBC osmotic lysis, higher = more signal, called active from +8 up or from −8 down.
The nature of assay [4]: plasmodial surface anion channel blockers, osmotic lysis – cell-based, P. falciparum Indochina, OD700, 2 h, primary screen (AID 1155).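 Also: lysis reports solute entry through the parasite surface anion channel PSAC.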 Particulars: P. falciparum Indochina infected erythrocytes, higher = more signal, called active from +8 up or from −8 down.
Assay [5] in a line: changes in parasitized red cell lysis, either direction – P. falciparum Indochina, OD700, 3 h, PSAC antagonist project, primary screen (AID 1156). Particulars: P. falciparum-infected erythrocytes, osmotic lysis, higher = more signal, called active from +8 up or from −8 down.
Assay [6] in a line: plasmodial surface anion channel blockers, osmotic lysis – cell-based, P. falciparum Indochina, OD700, 18 h, primary screen (AID 1157). The following applies: P. falciparum Indochina infected erythrocytes, osmotic lysis OD700, 18 h; higher = more signal, called active from +8 up or from −8 down.
Assay [7] in a line: S6 kinase pathway phospho-S6 level changes – cell-based, A549, cytoblot, luminescence, serum-stimulated, primary screen (AID 1158).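 Also: serum-stimulated A549 lung adenocarcinoma cells; signal is phosphorylated S6 detected by cytoblot immunostaining with HRP secondary.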 Particulars: 5 h, higher = more signal.
Assay [8] addresses NADPH oxidase 2 (Homo sapiens) (UniProt P04839). The assay can be described thus: compounds shifting NOX2 Amplex Red fluorescence – cell-based, HEK293-NOX2, PMA-stimulated, NOX inhibitor project, primary screen (AID 1159). Also: test concentration not given here. Particulars: 45 min, higher = more signal, called active from +8 up or from −8 down.
Assay [9] deals with NADPH oxidase 4 (Homo sapiens) (UniProt Q9NPH5). The assay can be described thus: compounds shifting NOX4 Amplex Red fluorescence – cell-based, HEK293-NOX4, tetracycline-induced, NOX inhibitor project, primary screen (AID 1160). The following applies: HEK293-NOX4, Amplex Red H2O2 fluorescence, 45 min; higher = more signal, called active from +8 up or from −8 down.
Chain of NADPH oxidase 4 (Homo sapiens) (Q9NPH5 whole entry, looked up): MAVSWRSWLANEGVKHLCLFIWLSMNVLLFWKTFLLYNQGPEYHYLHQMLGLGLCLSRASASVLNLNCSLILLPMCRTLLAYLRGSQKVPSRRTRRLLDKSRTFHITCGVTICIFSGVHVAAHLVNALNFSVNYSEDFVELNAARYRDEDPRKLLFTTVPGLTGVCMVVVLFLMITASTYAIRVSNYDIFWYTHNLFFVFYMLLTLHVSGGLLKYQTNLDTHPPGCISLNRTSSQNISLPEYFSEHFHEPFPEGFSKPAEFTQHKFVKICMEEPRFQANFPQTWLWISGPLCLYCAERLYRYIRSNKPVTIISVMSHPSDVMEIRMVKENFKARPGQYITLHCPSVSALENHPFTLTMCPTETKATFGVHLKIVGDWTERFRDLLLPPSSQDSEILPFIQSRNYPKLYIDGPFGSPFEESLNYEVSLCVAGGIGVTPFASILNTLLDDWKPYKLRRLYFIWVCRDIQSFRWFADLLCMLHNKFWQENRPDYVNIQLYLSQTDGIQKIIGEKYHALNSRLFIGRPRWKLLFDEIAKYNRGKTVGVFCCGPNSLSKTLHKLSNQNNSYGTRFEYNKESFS
Assay [10] has as its target NADPH oxidase 5 (Homo sapiens) (UniProt Q96PH1). Description: compounds shifting NOX5 Amplex Red fluorescence – cell-based, HEK293-NOX5, NOX inhibitor project, primary screen (AID 1161). Particulars: HEK293-NOX5, ionomycin, 45 min, higher = more signal.

Activity calls are given as the source filed them.

Chain of NADPH oxidase 2 (Homo sapiens) (P04839 whole entry, looked up): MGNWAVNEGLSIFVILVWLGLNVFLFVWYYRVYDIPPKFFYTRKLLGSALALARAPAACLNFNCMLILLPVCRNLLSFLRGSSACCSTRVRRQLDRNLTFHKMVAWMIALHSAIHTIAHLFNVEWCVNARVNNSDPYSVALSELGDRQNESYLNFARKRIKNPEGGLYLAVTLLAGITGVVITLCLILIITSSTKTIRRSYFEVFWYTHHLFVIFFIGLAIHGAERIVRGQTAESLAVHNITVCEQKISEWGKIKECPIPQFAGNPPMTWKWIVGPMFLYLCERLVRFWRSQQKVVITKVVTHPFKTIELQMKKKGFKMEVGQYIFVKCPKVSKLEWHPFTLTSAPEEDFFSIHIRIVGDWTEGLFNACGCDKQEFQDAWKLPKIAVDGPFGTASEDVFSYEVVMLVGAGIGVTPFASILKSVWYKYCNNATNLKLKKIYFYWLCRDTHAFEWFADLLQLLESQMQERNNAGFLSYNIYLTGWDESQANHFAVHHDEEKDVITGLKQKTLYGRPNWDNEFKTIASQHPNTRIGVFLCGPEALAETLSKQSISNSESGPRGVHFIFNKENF
Chain of NADPH oxidase 5 (Homo sapiens) (Q96PH1 whole entry, looked up): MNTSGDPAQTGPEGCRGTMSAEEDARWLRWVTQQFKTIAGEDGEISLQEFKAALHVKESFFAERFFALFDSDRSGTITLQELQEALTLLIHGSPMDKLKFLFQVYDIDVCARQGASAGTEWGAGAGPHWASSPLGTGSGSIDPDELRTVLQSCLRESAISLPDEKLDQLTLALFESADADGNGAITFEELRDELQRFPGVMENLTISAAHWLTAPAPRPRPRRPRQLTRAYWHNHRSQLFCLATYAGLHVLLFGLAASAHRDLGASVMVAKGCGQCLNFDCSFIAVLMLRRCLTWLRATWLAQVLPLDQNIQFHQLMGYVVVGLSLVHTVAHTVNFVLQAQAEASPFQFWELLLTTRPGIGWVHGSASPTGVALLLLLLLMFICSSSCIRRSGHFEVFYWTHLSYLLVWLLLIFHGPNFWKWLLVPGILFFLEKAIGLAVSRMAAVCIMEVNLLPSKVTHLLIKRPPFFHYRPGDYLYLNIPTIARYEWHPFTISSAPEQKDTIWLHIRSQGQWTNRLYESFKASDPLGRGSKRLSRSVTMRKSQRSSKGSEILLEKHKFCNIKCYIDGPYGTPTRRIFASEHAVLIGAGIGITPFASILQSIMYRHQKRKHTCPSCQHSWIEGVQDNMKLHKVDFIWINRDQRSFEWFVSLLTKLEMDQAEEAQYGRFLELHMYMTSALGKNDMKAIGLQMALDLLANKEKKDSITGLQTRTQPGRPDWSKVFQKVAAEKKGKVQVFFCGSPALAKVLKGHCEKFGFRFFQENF

In the case of `COC(=O)c1c(CC[C@@H](CO)NC(=O)N[C@H](Cn2cc(Cc3ccccc3)nn2)C(C)C)oc(C(C)=O)c1C(=O)OC`, the z-score was 0.618 (inactive) in assay [1]; 1.62 (inactive) in assay [3]; -0.452 (inactive) in [4]; 0.695 (inactive) in assay [5]; -0.177 (inactive) in assay [6]; 1.53 in assay [7]. Moreover, the figures for the z-score in [8], in [9] and in assay [10] were -3.91 (inactive), -1.31 (inactive) and 0.197, respectively. In assay [2], this compound displayed a composite z-score of -0.101.
In the case of `C=CCN1C(=O)[C@]2(O[C@H](CCO)[C@@H]([Si](C)(C)c3ccc(OC)cc3)[C@@H]2C)c2cc(N3CCCCC3=O)ccc21`, the z-score in assay [1] is 0.143 (inactive); in assay [3], 4.68 (inactive); in [4], 2.25 (inactive); in assay [5], -0.328 (inactive); in assay [6] it was 1.7 (inactive); in assay [7] it was 1.14. Also, the z-score in assay [8] is 0.972 (inactive); in assay [9] it was 0.43 (inactive); in assay [10], 0.801. The compound also displayed a composite z-score in assay [2] of 0.0004.
Consider `CCCC#C[Si](O[C@H](CC)c1cn([C@H](CO)Cc2ccccc2)nn1)(C(C)C)C(C)C`, for which the z-score in [1] was 1.12 (inactive); in assay [3] it was 0.442 (inactive); in [4], 0.479 (inactive); in assay [5], -1.31 (inactive); in assay [6] it was 0.752 (inactive); in [7], -0.675. The values for the z-score in assay [8], in [9] and in assay [10] were 0.819 (inactive), 0.272 (inactive) and 0.493, respectively. Besides, in assay [2], the composite z-score turned out to be 0.145.
With `CN1C(=O)C2C=CC(C(O)C3=C[C@H]4C[C@@H](C3)C4(C)C)N(Nc3ccccc3)C2C1=O` (stereo not given in full), the z-score is -0.318 (inactive) in [1]; 0.451 (inactive) in [3]; 0.69 (inactive) in assay [4]; -0.0209 (inactive) in [5]; 0.852 (inactive) in assay [6]; -0.776 in assay [7]. In addition, the z-score in assay [8] was -0.945 (inactive); in assay [9] it was -3.91 (inactive); in assay [10], -2.99. Moreover, in assay [2], the composite z-score is 0.202.
On to `C=CC[C@]12N=C(c3ccc(OCCCO)cc3)O[C@H]1c1ccccc1N(Cc1ccccc1)C2=O`, for which the z-score in assay [1] was 0.323 (inactive); in assay [3], 28.8 (active); in assay [4] it was 27.9 (active); in [5], 3.64 (inactive); in assay [6] it was 6.21 (inactive); in [7], -0.329. In addition, the values for the z-score in assay [8], in assay [9] and in assay [10] were -0.89 (inactive), 0.393 (inactive) and -0.835, respectively. The composite z-score in assay [2] stood at 0.445.
Consider `OC([C@@H]1CC(c2ccccc2)=NO1)[C@H]1CC(c2ccccc2)=NO1` (stereo not given in full), for which the z-score in assay [1] is 2.12 (inactive); in assay [3], 24.6 (active); in [4], 9.43 (active); in assay [5] it was 0.291 (inactive); in assay [6], 1.07 (inactive); in [7], 0.383. The z-score is -0.51 (inactive) in assay [8], -0.0169 (inactive) in assay [9] and 0.357 in assay [10]. The compound also registered a composite z-score in [2] of 0.139.
For `CCOc1cc(C(O)C2C=CC3C(=O)N(c4ccccc4)C(=O)C3N2Nc2ccccc2)ccc1O` (stereo not given), the z-score is -0.39 (inactive) in [1]; 6.39 (inactive) in [3]; 1.31 (inactive) in assay [4]; -0.343 (inactive) in [5]; 0.949 (inactive) in assay [6]; -0.883 in assay [7]. Besides, the figures for the z-score in assay [8], in [9] and in assay [10] were -1.19 (inactive), -1.37 (inactive) and -2.34, respectively. In addition, in assay [2], the composite z-score is -0.103.
For `COc1ccc(CCN2C(=O)[C@@]3(Cc4ccccc42)c2ccccc2C(=O)N(Cc2ccccc2C(F)(F)F)[C@H]3c2ccc(CO)cc2)cc1`, the z-score in [1] is -0.262 (inactive); in assay [3], 0.074 (inactive); in assay [4], -1.13 (inactive); in assay [5] it was -1.87 (inactive); in assay [6], -2.07 (inactive); in [7] it was 1.85. Further, the z-score in assay [8] is -1.4 (inactive); in [9], -2.08 (inactive); in [10], -2.04. This compound came in with a composite z-score in assay [2] of -0.201.
Take `[N-]=[N+]=NCc1ccccc1C[C@]1(C(=O)N2CCOCC2)N=C(c2ccc(OCCCO)cc2)O[C@H]1c1ccccc1N=[N+]=[N-]`: the z-score in [1] was 0.97 (inactive); in assay [3], 30 (active); in assay [4] it was 25.3 (active); in assay [5], 2.34 (inactive); in assay [6], 1.92 (inactive); in assay [7] it was 1.73. Besides, the z-score in assay [8] was -6.05 (inactive); in assay [9], -2.96 (inactive); in assay [10], -2.7. The composite z-score in assay [2] was 0.043.
Turning to `C=CCNC(=O)[C@@H]1[C@H]2C(=O)O[C@H](c3ccccc3)[C@H](c3ccccc3)N2[C@H](c2ccccc2OCCO)[C@@]12C(=O)N(C(=O)OCCOC)c1ccc(C#CCNC(N)=O)cc12`, the z-score in [1] is -0.302 (inactive); in assay [3], 3.09 (inactive); in [4] it was 0.483 (inactive); in assay [5], 1.3 (inactive); in assay [6] it was 0.466 (inactive); in assay [7], 0.425. Besides, the z-score in assay [8] was 1.77 (inactive); in [9], 1.54 (inactive); in assay [10], -0.131. This compound registered a composite z-score in assay [2] of 0.395.
`O=C(c1ccccc1)N1Cc2ccccc2[C@@H]2OC(c3ccc(OCCCO)cc3)=N[C@]2(Cc2ccccc2)C1=O`: the z-score is -0.672 (inactive) in assay [1]; 10.8 (active) in assay [3]; 1.35 (inactive) in assay [4]; 1.25 (inactive) in [5]; 1.23 (inactive) in [6]; -0.118 in assay [7]. The z-score in assay [8] is -0.893 (inactive); in [9], 0.418 (inactive); in [10], -0.781. Besides, the composite z-score in assay [2] stood at 0.343.
With `CC(C)C(CO)N1C(=O)[C@@H]2[C@H]3C(=O)OCC=C[C@H]3OC23C=CCN(C(C)C)C(=O)[C@@H]13` (stereo not given in full), the z-score in assay [1] is 1.4 (inactive); in assay [3] it was -0.237 (inactive); in assay [4] it was 0.139 (inactive); in assay [5], 0.333 (inactive); in assay [6], 0.649 (inactive); in assay [7], -0.1. For the same compound, the z-score was 0.834 (inactive) in assay [8], 0.457 (inactive) in assay [9] and 1.23 in assay [10]. This compound showed a composite z-score in assay [2] of -0.146.
As for `CCOC(=O)C1=CCC(c2ccc(C)cc2)N(S(=O)(=O)c2ccc(C)cc2)C1` (stereo not given), the z-score in assay [1] was -0.792 (inactive); in assay [3] it was 2.05 (inactive); in [4], 0.901 (inactive); in [5], -0.628 (inactive); in assay [6], 0.509 (inactive); in [7] it was -0.78. The z-score is 0.63 (inactive) in [8], 0.637 (inactive) in assay [9] and 1.17 in assay [10]. The compound further gave a composite z-score in [2] of 0.174.

The record behind these values is PubChem BioAssay.
